Assay outcomes as filed in PubChem.
TDP1 cell noCPT = qHTS for Inhibitors of human tyrosyl-DNA phosphodiesterase 1 (TDP1): qHTS in cells in absence of CPT | DT40 Tdp1-/- hTDP1 cells, no CPT, ATP luminescence, 48 h | Potency, µM (top dose mostly 46.2 µM), for the others: at the highest dose activity change, negative = growth inhibition, usual class: inhibitors | hit rate 15% among 420,000 | AID 686978, 2013; also: potency is read from the fitted curve at half-maximal effect; % is scaled to controls: 0 for no effect and ±100 for the full control effect; nearly all actives have a fitted effect of over 55% in size
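Chicken DT40 Tdp1-/- cells complemented with human TDP1, screened without camptothecin (DMSO vehicle only), 400 cells/well. Compounds pin-transferred, cells incubated at 37 °C for at least 48 hr. Growth read as ATP-dependent luminescence (CellTiter-Glo, 30 min at RT).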
MCF10A rerep = inducers of DNA re-replication in MCF 10A breast cells; Potency, µM (highest dose often 46.1 µM), for inactives: at the highest dose activity, positive = re-replication, actives largely listed as activators; hit rate 2.9% among 350,000; MCF 10A DNA re-replication, Hoechst nuclear intensity, 48 h; also: potency is read from the fitted curve at half-maximal effect; % of control where 0% means no effect; nearly all actives have a fitted effect of over 50% in size
Chronic BCR inh = blocks chronic active B-cell receptor signaling. Potency, µM (series often up to 46.1 µM), for inactives: top-dose activity change, negative = inhibition, most hits filed as inhibitors. hit rate 0.05% among 340,000. AID 493014. ABC-DLBCL IkBa-CBG/CBR reporter, luminescence ratio, 4 h; active = well fitted inhibition curve with a large enough effect in the signal ratio, with a control signal flat, not every such curve was filed as active; inconclusive = small, poorly fitted or top-dose-only effect, or effect the other way, or a change in a side signal; the % refers to the signal ratio;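 also: potency is read from the fitted curve at half-maximal effect; plate controls were basal doxycycline-induced cells for no effect and cells given 10 µM MG132 for full effect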
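Concentration-response series (up to 46 uM) were applied to TMD8 dual-reporter cells for 4 h at 37C with doxycycline. Green/red ratio, after filter-overlap correction, defined %Activity; red signal alone was normalised to basal cells and zero luminescence.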
TDP1 cell CPT = growth inhibition of DT40 Tdp1-/-;hTDP1 cells with camptothecin (screen for TDP1 inhibitors); chicken DT40 Tdp1-/-;hTDP1 cells + 20 nM CPT, ATP luminescence, 48 h; Potency, µM (doses to about 46.2 µM), for the others: top-dose activity change, negative = growth inhibition, usual class: inhibitors; hit rate 12% among 420,000; AID 686979; also: potency is read from the fitted curve at half-maximal effect; % is scaled to controls: 0 for no effect and ±100 for the full control effect; nearly all actives have a fitted effect of over 55% in size
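Chicken DT40 Tdp1-/- cells stably complemented with human TDP1 were seeded at 400 cells/well in medium containing 20 nM camptothecin, exposed to pin-transferred compounds, and grown at 37 °C for at least 48 hr. Viability was read as ATP luminescence.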
SW480 rereplic = inducers of DNA re-replication in SW480 colon cancer cells. SW480 DNA re-replication, Hoechst DNA content imaging, 48 h. Potency, µM (top dose mostly 46.1 µM), without a hit: top-dose re-replication activation, actives largely listed as activators. hit rate 1.8% among 340,000; also: potency is read from the fitted curve at half-maximal effect; % of control where 0% means no effect; nearly all actives have a fitted effect of over 55% in size
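Image-based DNA-content assay: after two days of treatment, nuclei were labelled with the DNA dye Hoechst and imaged, and hits were compounds raising the count of nuclei showing high fluorescence intensity.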
IL-1B inflam inh = blocks inflammasome-driven IL-1 beta release | THP-1 LPS/ATP IL-1B secretion, AlphaLISA, 16 h; active compounds read low | activity change, % at 57.5 µM | hit rate 4.7% among 360,000 | AID 743279; in the data active = activity change below about -50%; inconclusive = mostly about -30% to -49%; also: % is scaled to controls: 0 for no effect and ±100 for the full control effect
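THP-1 cells pretreated 1 hr with compounds (up to 57.5 uM final), then stimulated with LPS (250 ng/mL final) plus ATP (1.25 mM final); secreted IL-1B measured by AlphaLISA after 16 hr, decreased signal indicating inhibition.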
* = called active by the depositor; ? = inconclusive; . = no result shown; [ ] = remark or other dose. Compounds with a hit are over-represented: about 19% of the library has one in this group of screens. Unless noted, calls follow the shape of the dose curve; as a rule, active = well fitted curve in the direction sought with a large enough effect; inconclusive = small, poorly fitted or top-dose-only effect, or another doubt; inactive = no such curve, though single readings can be large; an effect the other way counts as inactive or inconclusive.

SMILES | TDP1 cell noCPT | MCF10A rerep | Chronic BCR inh | TDP1 cell CPT | SW480 rereplic | IL-1B inflam inh
Cc1ccc2nc(CSc3nnc(NC(=O)c4ccc(C(C)(C)C)cc4)s3)cc(=O)n2c1 | 0% | . | . | -14% | . | .
COc1cc2c(NC3CCN(C)CC3)nc(N3CCCN(C)CC3)nc2cc1OCCN(C)C | 11µM* | . | . | 11µM* | . | .
COc1ccccc1C(=O)Nc1cccc2cccnc12 | ? | 8% | -9% | ? | -4% | -28
COCC(=O)N(C)C[C@H]1N[C@@](C)(C(=O)OC)[C@H]2C(=O)N(C)C(=O)[C@@H]12 | 9% | -5% | 2% | 4% | -1% | 13
O=C(NCC(=O)N(c1cccc(F)c1)C(C(=O)NC1CCCC1)c1cccnc1)c1cccs1 (centres undefined) | -3% | -2% | -4% | -3% | 0% | 19
CN(C)c1ncc2ncc(=O)n(C)c2n1 | -28% | . | . | 1% | . | .
CCOc1ccc(S(=O)(=O)Nc2cccc(Cl)c2)cc1 | ? | -6% | . | 23µM* | 17% | -10
CC[C@]1(C(=O)OC)[C@H]2C(=O)N(C)C(=O)[C@H]2[C@H]2CN=C(SCC3CC3)N21 | 6% | ? | 0% | 4% | 1% | 43
O=C(c1ccc(Cl)c(S(=O)(=O)N2CCCCC2)c1)N1CCCCC1 | -26% | 10% | 0% | ? | -11% | 36
O=C(c1cc(-c2ccc(O)cc2)on1)N1CCN(c2ccc(F)cc2)CC1 | ? | -2% | -6% | 21µM* | -10% | -21
O=S(=O)(O)c1cc(O)c2c(O)c(N=Nc3cc(Cl)ccc3O)c(S(=O)(=O)O)cc2c1 | 18µM* | -3% | 19% | 18µM* | 22% | -30
CCc1ccccc1NC(=O)C1CCCN(c2ncnc3onc(-c4ccc(F)cc4)c23)C1 (centres undefined) | ? | ? | 1% | ? | 1% | -13
CCc1cc(-c2[nH]ncc2-c2nc3ccccc3n2C)c(O)cc1O | ? | 19% | ? | -20% | 26% | -10
C=CCOc1ccc(CN(C)c2ccc(S(=O)(=O)N3CCN(C)CC3)cc2[N+](=O)[O-])cc1 | ? | ? | -1% | ? | 3% | -25
Cc1ccc(-n2cc(CN3CCNC(=O)CC3)c(-c3ccc(F)cc3)n2)cc1 | ? | -9% | -1% | ? | -17% | .
COC(=O)[C@]12CCCCC=C1N(Cc1cccc3ccccc13)C(=O)[C@H](CC(=O)NCc1ccccc1)C2 | 18µM* | . | . | ? | . | ?
CCC(=O)NC(=S)Nc1ccc(-c2nc3ccc(C)cc3s2)cc1 | ? | -4% | 20% | 21µM* | -1% | -5
CCN(CC)c1ncnc2scc(C3COc4ccccc4O3)c12 (centres undefined) | ? | ? | 11% | 16µM* | -2% | -6
O=S(=O)(c1cccs1)N1CCN(CC(O)COC2CCCc3ccccc32)CC1 (centres undefined) | -24% | 2% | 0% | -16% | -3% | -2
CCCNC(=O)C1CCC(Cn2c(=O)c3sccc3n(CC(=O)N3CCCC(C)C3)c2=O)CC1 (centres undefined) | -7% | . | . | -21% | . | .
COc1cc(C2SC[C@H]3C(=O)N(c4ccccc4)C(=O)N23)cc(OC)c1OC (some centres undefined) | ? | . | . | -26% | . | .
CCOC(=O)N/N=C(/C)c1cccc(-n2cnnn2)c1 | -16% | -49% | -1% | -3% | -54% | 2
O=C(NCCn1cc(SCc2ccccc2)c2ccccc21)c1c(F)cccc1F | 23µM* | 0% | ? | ? | -3% | ?
COc1ccccc1/C=C/C(=O)NCCc1ccccn1 | -4% | 8% | ? | 1% | -8% | 4
Cc1ccc(S(=O)(=O)N2CCCC2)cc1C(=O)NCCOc1ccccc1 | -30% | 2% | 2% | -24% | -14% | 8
SMILES | TDP1 cell noCPT | MCF10A rerep | Chronic BCR inh | TDP1 cell CPT | SW480 rereplic | IL-1B inflam inh
N/C(=N\O)c1ccc(Cl)cc1Cl | 3% | 10% | -11% | 10% | -13% | -3
CC(=O)NS(=O)(=O)c1ccc(NC(=O)c2cc(-c3cccs3)nc3ccccc23)cc1 | -26% | 9% | 18% | 4% | . | 0
Fc1ccc(Nc2ccnc(-c3ccccc3C(F)(F)F)n2)cc1 | ? | . | . | 12µM* | . | .
CC1CCc2[nH]c3ccc(C(=O)N(C)CC(=O)Nc4ccccc4Br)cc3c2C1 (centres undefined) | 12µM* | ? | ? | ? | 10% | -74*
CCOCCCn1c(SCC(=O)Nc2ccc3[nH]c(=O)[nH]c3c2)nc2ccccc2c1=O | -15% | 2% | -11% | ? | -3% | -54*
Cc1nc(C(=O)N2CCCC(N3CCN(c4ccc(F)cc4)CC3)C2)cs1 (centres undefined) | 15µM* | . | . | 21µM* | . | 54
O=C1OC(CC(=O)N(Cc2nnc(-c3ccccc3Cl)o2)C2CC2)c2ccccc21 (centres undefined) | ? | 12% | -2% | ? | -2% | -1
CC(c1nc2ccccc2n1Cc1ccccc1)N1CCCCC1 (centres undefined) | 18µM* | ? | ? | 16µM* | 5% | -11
CC(C)(C)OC(=O)NCc1ccc(NC(=O)c2nc[nH]c2C(=O)Nc2cc(Br)ccc2F)cc1 | 13µM* | . | . | 10µM* | . | ?
Oc1ccccc1/C=N/Nc1nccnc1Cl | 2.9µM* | ? | ? | 4.6µM* | ? | 111
Cc1ccc2nc(NCCC(=O)O)nc(-c3ccccc3)c2c1 | -14% | 1% | 5% | -19% | 0% | 1
CN(C)c1ccc(/C=C/c2cc3ccccc3c[n+]2C)cc1 | 0.1µM* | . | . | 0.089µM* | . | .
